Screening results deposited in PubChem by National Center for Advancing Translational Sciences (NCATS).
D2 ag-1 – human D2 receptor agonism in beta-arrestin assay; DiscoveRx PathHunter D2 beta-arrestin, luminescence, 90 min; 100% = 57 uM dopamine signal; activation, % (concentration not given with the values); 360,000 tested, 0.084% active; in the data active = activation above about 40%; inconclusive = between about 15% and that limit
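Agonist mode: compounds alone added to overnight-plated D2 PathHunter cells for 90 min at 37 C, with 57 uM final dopamine (EC100) defining full response. Beta-arrestin recruitment detected by chemiluminescent reagent, read after 1 h at ambient temperature.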
D2 ag-2 – agonists of human D2 dopamine receptor. P14416. HEK293 T-REx D2 cells, calcium flux agonist mode. activation, % at 2 µM. 340,000 tested, 0.53% active. AID 485358;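 active = activation over 3 SD above normal in the single-dose calcium agonist read, cut at about 30% in these data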
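HEK293 Trex D2 cells, tetracycline-induced, o/n 30 C 5% CO2; no-wash Ca dye, RT 30–90 min; 10-cycle baseline, 23 nl cpd added, kinetic Ca read 180 s; agonist hits = positive Ca response.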
D2 antag – D2 dopamine receptor (human) antagonism | P14416 | HEK293 TREx D2 cells, calcium flux, dopamine EC80 | inhibition, % at 10 µM | 340,000 tested, 2% active; in the data active = inhibition above about 30%; inactive = below that, where a call was filed
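Overnight-induced (tetracycline, 30 C) HEK293 T-REx cells carrying force-coupled D2 receive a no-wash calcium dye, then compound, then EC80 dopamine at 180 s; signals are read kinetically throughout.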
D2 PAM-1 – positively modulates the human D2 dopamine receptor allosterically; P14416; HEK293 T-REx D2, calcium flux, EC20 dopamine potentiation; potentiation, % at 10 µM; 340,000 tested, 0.34% active; AID 485347;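 active = potentiation over 3 SD above the plate norm, cut at about 30% in these data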
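Calcium flux readout, no-wash dye, 1 read/s. Inducible HEK293 Trex D2 line, overnight 30 C. Compound alone 180 s (agonist flags), then EC20 dopamine, another 180 s to score potentiation.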
D2 PAM-2 – positive allosteric modulators of human D2 dopamine receptor; P14416; DiscoveRx D2 beta-arrestin cells, luminescence, 90 min; 100% = 57 uM dopamine signal; potentiation, % (no concentration beside the values); 360,000 tested, 0.23% active; AID 624464; in the data active = potentiation above about 50%; inconclusive = mostly about 30% to 49%
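PathHunter D2 cells, attached overnight at 37 deg C, received compound in DMSO plus dopamine at EC20 (50 nM final) for 90 min at 37 deg C. Beta-arrestin recruitment was read as luminescence after 1 h with detection reagent at ambient temperature.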
D3 arrestin ag – confirmation of human D3 dopamine receptor agonists, beta-arrestin | shares compounds with D2 ag-2 | AID 720506 | 2,300 tested, 4% active | DiscoveRx D3 beta-arrestin cells, luminescence, 90 min | Potency, µM (series often up to 76.9 µM), hits mostly activators; note: nearly all actives have a fitted effect of over 70% in size
Target sequence (P35462 whole entry, looked up): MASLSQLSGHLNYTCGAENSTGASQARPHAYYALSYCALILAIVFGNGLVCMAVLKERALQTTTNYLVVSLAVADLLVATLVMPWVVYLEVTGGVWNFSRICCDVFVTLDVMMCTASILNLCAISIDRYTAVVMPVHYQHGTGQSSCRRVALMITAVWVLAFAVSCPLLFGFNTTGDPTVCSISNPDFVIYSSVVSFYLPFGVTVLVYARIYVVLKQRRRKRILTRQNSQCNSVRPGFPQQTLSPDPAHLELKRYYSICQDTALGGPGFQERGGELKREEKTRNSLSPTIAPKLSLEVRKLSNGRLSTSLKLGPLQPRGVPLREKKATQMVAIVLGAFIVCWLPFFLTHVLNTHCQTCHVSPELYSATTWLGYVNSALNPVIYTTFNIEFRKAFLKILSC
D2 ag-3 – D2 receptor agonism, beta-arrestin counterscreen; shares compounds with D2 ag-2; DiscoveRx PathHunter D2 beta-arrestin, luminescence, 90 min; response scale: percent relative to full dopamine signal; Potency, µM (top dose mostly 76.9 µM), usual class: activators; 2,300 tested, 5.9% active; AID 720507; note: nearly all actives have a fitted effect of over 70% in size
Each line names hits and unclear results; the compound was inactive in the other large screens (follow-up assays come after a bar, where shown). Rows were chosen to be rich in hits. Some 2.4% of all compounds tested hit in one or more screens of this group. Unless noted, calls come from the whole dose curve; as a rule, active = well fitted activation curve with a large enough effect; inconclusive = small, poorly fitted or top-dose-only effect; inactive = flat fitted curve, though single readings scatter.

COc1ccc(SC[C@H](Cc2ccccc2)N2CC[C@@H](C(C)(C)C)CCC2=O)cc1	none | D3 arrestin ag inactive | D2 ag-3 inactive
N#Cc1c(/N=C\c2ccc(O)c([N+](=O)[O-])c2)sc2c1CCCC2	D2 ag-1 inconclusive, D2 ag-2 67 | D3 arrestin ag inconclusive | D2 ag-3 inactive
CCCn1c(Nc2nc3ccccc3n2C)nc2ccccc21	none
Cc1cccc(C)c1NC(=O)CN1CCN(C(=O)CN2C(=O)NC3(CCCCC3C)C2=O)CC1 (configuration not stated)	D2 ag-2 40 | D3 arrestin ag inactive | D2 ag-3 inactive
CC(CN1CCN(CCOCCO)CC1)CN1c2ccccc2Sc2ccc(Cl)cc21 (configuration not stated)	none (no result: D2 ag-2, D2 antag, D2 PAM-1)
COCCCNC(=O)c1cc(-c2cccnc2)nc2ccc(S(=O)(=O)N3CCC(C)CC3)cc12	none (no result: D2 ag-1, D2 ag-2, D2 antag, D2 PAM-2)
Cc1ccc(Nc2nc(N)nc(CN3CCN(c4ccccc4F)CC3)n2)cc1	D2 ag-1 inconclusive, D2 ag-2 75, D2 antag 78 | D3 arrestin ag inactive | D2 ag-3 inconclusive
COc1ccccc1C1NC(=O)NC(C)=C1C(=O)OCc1ccccc1 (configuration not stated)	none
Cc1cccc(C(=O)N2CCc3cc(CNC(=O)c4ccco4)ccc32)c1	none (no result: D2 ag-1, D2 antag, D2 PAM-2)
CCC(NC(C)C)C(O)c1ccc(O)c(O)c1 (configuration not stated)	none | D3 arrestin ag inconclusive | D2 ag-3 inactive
CN1CCN(c2ncc3c(n2)CCN(Cc2ccc(Br)s2)C3)CC1	none (no result: D2 ag-1, D2 antag, D2 PAM-2)
Cc1c(C)n(C)c2ccc(C(=O)NCCCN3CCN(c4ccc(F)cc4)CC3)cc12	none
CCn1cc(C(=O)OCc2ccccc2)c(=O)c2ccc(C)nc21	none
COc1ccc(Nc2nc(N)nc(CN3CCN(c4ccccn4)CC3)n2)cc1	D2 ag-1 inconclusive, D2 ag-2 76, D2 antag 73 | D3 arrestin ag inactive | D2 ag-3 inconclusive
O=c1cc(CN2CCN(c3ccccn3)CC2)nc2sccn12	D2 ag-2 55 | D3 arrestin ag inactive | D2 ag-3 inactive
Cn1c(CC(=O)NNC(=O)c2ccccc2[N+](=O)[O-])nc2ccccc21	none | D3 arrestin ag inactive | D2 ag-3 inactive
O=C(COc1cccc(F)c1)NNC(=O)Cc1ccc(S(=O)(=O)N2CCOCC2)s1	none | D3 arrestin ag inactive | D2 ag-3 inactive
COc1ccc(Cl)cc1-n1nnc(-c2nc(-c3ccccc3)no2)c1C	none (no result: D2 ag-1, D2 antag, D2 PAM-2)
O=C1CC(N2CCN(Cc3ccc4c(c3)OCO4)CC2)C(=O)N1Cc1ccc(N2CCCC2=O)cc1 (configuration not stated)	D2 ag-2 54 | D3 arrestin ag inactive | D2 ag-3 inactive
O=C(CC1C(=O)NCCN1C(=O)Nc1ccccc1)Nc1ccc(F)cc1 (configuration not stated)	none
COc1ccc(NC(=O)CCNC(=O)C2CCN(S(=O)(=O)c3ccccc3)CC2)cc1OC	none (no result: D2 ag-2, D2 antag, D2 PAM-1)
CNCCCCOc1ccccc1-c1ccccc1	none
COc1ccc(/C=N\NC(=O)CCN2CCN(c3ccccc3)CC2)cc1OC	D2 ag-2 75, D2 antag 56 | D3 arrestin ag inactive | D2 ag-3 inactive
CCOc1ccc(NCc2cc3c(C(C)(C)C)nn(-c4ccccc4)c3[nH]c2=O)cc1	none
O=C(COc1ccc(F)cc1)Nc1cccc(OCc2cc(=O)n3ccccc3n2)c1	none (no result: D2 ag-1, D2 antag, D2 PAM-2)
COCc1cc(C)nc2sc3c(c12)NC(c1ccccc1C(=O)O)N(c1ccc(OC)cc1)C3=O (configuration not stated)	none (no result: D2 ag-1, D2 antag, D2 PAM-2)
COc1ccccc1C(=O)NCCC(=O)N(C)CC(=O)Nc1c(Cl)cccc1Cl	none
COc1ccc(C(=O)N=C2SC3CS(=O)(=O)CC3N2Cc2ccccc2)cc1OC (configuration not stated)	none | D3 arrestin ag inconclusive | D2 ag-3 inactive
CC(=O)COC(=O)C1CCN(S(=O)(=O)c2cc([N+](=O)[O-])ccc2Cl)CC1	none
CC1(C)C2([N+](=O)[O-])CN3CC1([N+](=O)[O-])CN(C2)C3c1ccc(O)c(O)c1 (configuration not stated)	none | D3 arrestin ag inactive | D2 ag-3 inactive
